# Source: the supplement of paper PMC6522484
# ± gives the standard deviation of the averaged measurements.
# What was measured:
# DLD1 [1] = assay: cell viability (CellTiter-Glo) relative to plate median (fraction of plate median); higher = more viable cells; conditions: 5 µM; treatment time 24 h; reporter: 7TFP
# Method in brief: (§1)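 Each entry is a luminescence signal normalised to the plate median, averaged over independent replicates. The replicate count was two, and the cells were colorectal cancer lines with stable lentiviral TCF/Wnt firefly luciferase reporters exposed to library compounds at a final 5 µM for 24 h. Firefly luciferase and CellTiterGlo were measured on parallel plates.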
# HCT116 = assay: as above; conditions: 5 µM; treatment time 24 h; reporter: TCF4/Wnt
# Method in brief: as §1
# SW480 [2] = assay: as above; conditions: 5 µM; treatment time 24 h; reporter: 7TFP
# Method in brief: as §1
# DLD1 [3] = assay: TCF/Wnt firefly luciferase reporter signal relative to plate median (fraction of plate median); higher = higher Wnt reporter signal; conditions: 5 µM; treatment time 24 h; reporter: 7TFP
# Method in brief: as §1
# SW480 [4] = assay: as above; conditions: 5 µM; treatment time 24 h; reporter: 7TFP
# Method in brief: as §1
Structure (SMILES),cell viability (DLD1 [1]),cell viability (HCT116),cell viability (SW480 [2]),TCF/Wnt firefly luciferase reporter signal (DLD1 [3]),TCF/Wnt firefly luciferase reporter signal (SW480 [4])
Cl[C@H]1[C@H](Cl)[C@@H](Cl)[C@@H](Cl)[C@H](Cl)[C@H]1Cl,1.05 ± 0.014,1.035 ± 0.0071,1.04 ± 0.042,1.05 ± 0.05,1.15 ± 0.05
CCC12C=CCN3CC[C@@]4(c5ccc(OC)cc5N(C)[C@H]4[C@@](O)(C(=O)OC)[C@@H]1OC(C)=O)[C@@H]32 (stereo not given in full),0.975 ± 0.035,0.953 ± 0.025,0.9915 ± 0.0021,0.857 ± 0.042,0.821 ± 0.021
C[C@@H]1C[C@H](O)[C@@]2(O)[C@]13CC(=O)OC[C@@]2(C)[C@@](C)(O)C(=O)C3,1.115 ± 0.0071,1.03 ± 0.068,1.04 ± 0.021,1.05 ± 0.071,1.03 ± 0.054
COc1ccc2c3c([nH]c2c1)C(C)=NCC3,1.03 ± 0.059,0.971 ± 0.069,0.999 ± 0.03,1.25 ± 0.021,1.15 ± 0.071
O=C1C=C2C(=CCOC2O)O1 (stereo not given),0.883 ± 0.19,0.606 ± 0.2,0.9575 ± 0.0064,0.993 ± 0.18,0.499 ± 0.025
C=CCc1ccc(OC)cc1,1.06 ± 0.092,1 ± 0.025,1.03 ± 0.035,1.2 ± 0.11,1.025 ± 0.0071
CC(C)=CCC[C@]1(C)C=Cc2c(O)c3c(c(CC=C(C)C)c2O1)O[C@]12C(=C[C@@H]4C[C@H]1C(C)(C)O[C@@]2(C/C=C(/C)C(N)=O)C4=O)C3=O,0.976 ± 0.049,0.9335 ± 0.00071,1.03 ± 0.021,0.947 ± 0.011,0.895 ± 0.1
C=C(C)[C@H]1CN[C@H](C(=O)O)[C@H]1CC(=O)O,0.986 ± 0.035,1.01 ± 0.099,0.97 ± 0.0042,0.923 ± 0.11,0.947 ± 0.047
OC1CCCCC1N1CCC(c2ccccc2)CC1 (stereo not given),0.98 ± 0.0042,0.922 ± 0.069,1.04 ± 0.021,0.867 ± 0.1,0.92 ± 0.022
S=C=NCc1ccccc1,0.961 ± 0.053,0.928 ± 0.039,0.959 ± 0.012,0.748 ± 0.17,0.822 ± 0.071
C#C[C@]1(O)CC[C@H]2[C@@H]3CCC4=CC(=O)CC[C@]4(C)[C@H]3CC[C@@]21C,1.02 ± 0.042,1.06 ± 0.021,0.962 ± 0.048,1.05 ± 0.064,1.05 ± 0.076
C[C@H]1C(=O)O[C@@H]2CCN3CC=C(COC(=O)[C@](C)(O)[C@]1(C)O)[C@H]23,1 ± 0.023,1.04 ± 0.09,1.015 ± 0.0071,0.919 ± 0.035,0.998 ± 0.06
NCCc1c[nH]c2ccccc12,0.991 ± 0.041,1.03 ± 0.16,0.952 ± 0.061,0.988 ± 0.045,1.03 ± 0.021
C[C@]12CCC(=O)C=C1CCc1ccc(O)cc12,1.03 ± 0.042,1.05 ± 0.05,1.05 ± 0.014,1.07 ± 0.14,1.03 ± 0.028
CC(=O)O[C@@H]1[C@H]2CC[C@H]3[C@@](C)(O)[C@@H]4C[C@H](O)C(C)(C)[C@@]4(O)[C@H](O)C[C@@]13C[C@@]2(C)O,1.04 ± 0.014,1.105 ± 0.0071,1.09 ± 0.064,1.04 ± 0.014,0.984 ± 0.19
"C[C@]12CCC(=O)C[C@@H]1CC[C@@H]1[C@@H]2CC[C@]2(C)C(=O)CC[C@@H]12 [5alpha-ANDROSTAN-3,17-DIONE]",0.895 ± 0.095,1.07,0.959 ± 0.052,0.959 ± 0.086,0.9525 ± 0.005
COC(=O)[C@]1(C)CC[C@]2(C)CC[C@]3(C)C4=CCc5c(cc(O)c(O)c5C)[C@]4(C)CC[C@@]3(C)[C@@H]2C1,0.9465 ± 0.0078,1.045 ± 0.0071,1.005 ± 0.0071,1.03 ± 0.054,1.11 ± 0.014
Cc1[nH]c2ccccc2c1CN(C)C,1.05 ± 0.014,1.18 ± 0.11,1.085 ± 0.0071,1.07 ± 0.11,1.07 ± 0.057
N[C@@H](Cc1ccc(N(CCCl)CCCl)cc1)C(=O)O,1.01 ± 0.17,1.02 ± 0.04,1 ± 0.04,0.986 ± 0.0057,0.936 ± 0.081
C=CCC1(C(C)CCC)C(=O)NC(=S)NC1=O (stereo not given),1.03 ± 0.076,1.18 ± 0.23,0.951 ± 0.0028,1.02 ± 0.035,0.794 ± 0.011
COc1cc([C@@H]2c3cc4c(cc3[C@H](OC(C)=O)[C@H]3COC(=O)[C@@H]23)OCO4)cc(OC)c1OC,0.903 ± 0.098,0.904 ± 0.027,1.02 ± 0.028,0.693 ± 0.014,0.867 ± 0.092
COc1cccc(C2(O)CCCCC2CN(C)C)c1 (stereo not given),0.997 ± 0.019,1.03 ± 0.047,1 ± 0.036,1.09 ± 0.057,1.09 ± 0.021
CC1=CC(=O)c2c(O)cccc2C1=O,0.0607 ± 0.019,0.229 ± 0.24,0.404 ± 0.51,0.0412 ± 0.032,0.157 ± 0.19
COS(C)(=O)=O,1.07 ± 0.071,0.901 ± 0.021,1.015 ± 0.0071,0.98 ± 0.14,0.958 ± 0.074
CC([C@H](O)c1ccccc1)N(C)C (stereo not given in full),0.991 ± 0.0014,1.015 ± 0.0071,0.966 ± 0.091,0.915 ± 0.09,0.975 ± 0.05
N#C/C(=C\c1cccc(O)c1)C(=O)O [alpha-CYANO-3-HYDROXYCINNAMIC ACID],1.05 ± 0.028,1.01 ± 0.033,1.04 ± 0.028,1.15 ± 0.18,1.02 ± 0.014
